Experimental data: PMC5515408, “Sequence-specific DNA binding by MYC/MAX to low-affinity non-E-box motifs”
In all, about 4,500 sequences were measured (“log2 normalized fluorescence”: median about -0.34, highest 2% from about 3.3 on). This excerpt belongs to a sample that is enriched for the highest values.

molecular target: MAX:MAX (p21) (human, UniProt P61244-2 1-151); experiment: protein-binding microarray (anti-MAX antibody); PBM: 15 mM Tris-HCl pH 7.5, 100 mM KCl, 0.075% NP40, 7.5 mM beta-mercaptoethanol, 375 ng/ul BSA, 8 ng/ul poly(dA-dT):(dA-dT), 550 ng complex, 60 min, room tempe; high values mean tight binding; details: protein: recombinant; tags: 6xHis; chain copies: 2; label: 3' end of printed strand (linker) attached to glass slide; dsDNA, one strand shown
Sequence (P61244 other isoform, or with tags, fused parts or gaps): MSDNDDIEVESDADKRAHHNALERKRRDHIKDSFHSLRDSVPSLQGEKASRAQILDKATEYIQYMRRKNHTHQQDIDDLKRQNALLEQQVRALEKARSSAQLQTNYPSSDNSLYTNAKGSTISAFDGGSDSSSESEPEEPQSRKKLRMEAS
In short: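 A custom Agilent glass array held ~5000 unique 12-nt sequences in triplicate spots, made double-stranded by primer extension. His-tagged human MYC:MAX or MAX:MAX dimers (550 ng, produced in E. coli) were applied for 60 min at room temperature in Tris-KCl buffer, pH 7.5, with NP40, BSA and poly(dA-dT) competitor. Anti-MAX and secondary antibodies detected bound protein, with scanning at 543 nm, and binding is given as log2 normalized fluorescence.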

| Sequence | binding signal |
| --- | --- |
| CCGGCGGGCACGTGGGATTAATAGCTAAGATTACTATATCGACG | 3.48 log2 normalized fluorescence |
| CCGGCAACCACGTGGTATTAATAGCTAAGATTACTATATCGACG | 3.15 log2 normalized fluorescence |
| CCGGCTCAGACGTGGTATTAATAGCTAAGATTACTATATCGACG | 1.39 log2 normalized fluorescence |
| CCGGCTGTGACGTGGTATTAATAGCTAAGATTACTATATCGACG | 1.45 log2 normalized fluorescence |
| CCGGCTGCCACGTGGAATTAATAGCTAAGATTACTATATCGACG | 3.31 log2 normalized fluorescence |
| CCGGCTGACACGTGGTATTAATAGCTAAGATTACTATATCGACG | 3.19 log2 normalized fluorescence |
| CCGGCCGACACGTGGAATTAATAGCTAAGATTACTATATCGACG | 3.32 log2 normalized fluorescence |
| CCGGCGTCCACGTGGTATTAATAGCTAAGATTACTATATCGACG | 3.64 log2 normalized fluorescence |
| CCGGCAAACACGTAGTATTAATAGCTAAGATTACTATATCGACG | 2.6 log2 normalized fluorescence |
| CCGGCTGAAGCCTGGTATTAATAGCTAAGATTACTATATCGACG | 0.476 log2 normalized fluorescence |
| CCGGCCACCACGTGGTATTAATAGCTAAGATTACTATATCGACG | 3.24 log2 normalized fluorescence |
| CCGGCTCACACGTGGTATTAATAGCTAAGATTACTATATCGACG | 3.33 log2 normalized fluorescence |
| CCGGCTGAGTCTGCGTATTAATAGCTAAGATTACTATATCGACG | -0.699 log2 normalized fluorescence |
| CCGGCTTTCACGTGGTATTAATAGCTAAGATTACTATATCGACG | 3.41 log2 normalized fluorescence |
| CCGGCTGACACGTGGAGTTAATAGCTAAGATTACTATATCGACG | 2.99 log2 normalized fluorescence |
| CCGGCTAACACGAGGTATTAATAGCTAAGATTACTATATCGACG | 3.28 log2 normalized fluorescence |
| CCGGCTGGCACGTGCTATTAATAGCTAAGATTACTATATCGACG | 3.25 log2 normalized fluorescence |
| CCGGCTTTCACATGGTATTAATAGCTAAGATTACTATATCGACG | 3.34 log2 normalized fluorescence |
| CCGGCTGAACGCAAGTATTAATAGCTAAGATTACTATATCGACG | 0.234 log2 normalized fluorescence |

| Sequence | binding signal |
| --- | --- |
| CCGGCTGACACGTGTGATTAATAGCTAAGATTACTATATCGACG | 3.24 log2 normalized fluorescence |
| CCGGCTACGACGTGGTATTAATAGCTAAGATTACTATATCGACG | 2.57 log2 normalized fluorescence |
| CCGGCGGTCACGTGGTATTAATAGCTAAGATTACTATATCGACG | 3.37 log2 normalized fluorescence |
| CCGGCTGAGCATTTGTATTAATAGCTAAGATTACTATATCGACG | -0.22 log2 normalized fluorescence |
| CCGGCGTGCACGTGGTATTAATAGCTAAGATTACTATATCGACG | 3.47 log2 normalized fluorescence |
| CCGGCTGACACGTGTTTTTAATAGCTAAGATTACTATATCGACG | 3.34 log2 normalized fluorescence |
| CCGGCTAACGCGTGGTATTAATAGCTAAGATTACTATATCGACG | 3.26 log2 normalized fluorescence |
| CCGGCTGACGGGCGGTATTAATAGCTAAGATTACTATATCGACG | -0.202 log2 normalized fluorescence |
| CCGGCTGACACGGCTTATTAATAGCTAAGATTACTATATCGACG | 0.66 log2 normalized fluorescence |
| CCGGCTCACACGTCGTATTAATAGCTAAGATTACTATATCGACG | 2.63 log2 normalized fluorescence |
| CCGGCTGACACGTCGAATTAATAGCTAAGATTACTATATCGACG | 1.45 log2 normalized fluorescence |
| CCGGCTAGCACGTGGCATTAATAGCTAAGATTACTATATCGACG | 3.24 log2 normalized fluorescence |
| CCGGCGGACACGTGGTATTAATAGCTAAGATTACTATATCGACG | 3.33 log2 normalized fluorescence |
| CCGGCTATCACGTGGTATTAATAGCTAAGATTACTATATCGACG | 3.15 log2 normalized fluorescence |
| CCGGCTGACACGTGTGCTTAATAGCTAAGATTACTATATCGACG | 3.4 log2 normalized fluorescence |
| CCGGCTGACAAAGTGTATTAATAGCTAAGATTACTATATCGACG | -0.349 log2 normalized fluorescence |
| CCGGCTTACACGTGGTGTTAATAGCTAAGATTACTATATCGACG | 3.07 log2 normalized fluorescence |
| CCGGCTAACACGTGGTTTTAATAGCTAAGATTACTATATCGACG | 3.27 log2 normalized fluorescence |
| CCGGCTGACACAGGGTATTAATAGCTAAGATTACTATATCGACG | 0.747 log2 normalized fluorescence |

| Sequence | binding signal |
| --- | --- |
| CCGGCTGACATTCAGTATTAATAGCTAAGATTACTATATCGACG | 0.265 log2 normalized fluorescence |
| CCGGCTGAAGGCGCGTATTAATAGCTAAGATTACTATATCGACG | -0.33 log2 normalized fluorescence |
| CCGGCTGACCCAAGGTATTAATAGCTAAGATTACTATATCGACG | -0.0673 log2 normalized fluorescence |
| CCGGCTGATTACGTGTATTAATAGCTAAGATTACTATATCGACG | 0.238 log2 normalized fluorescence |
| CCGGCTGCCACGTGCGATTAATAGCTAAGATTACTATATCGACG | 3.47 log2 normalized fluorescence |
| CCGGCTGACACGTGACCTTAATAGCTAAGATTACTATATCGACG | 3.18 log2 normalized fluorescence |
| CCGGCTTACACGTGTTATTAATAGCTAAGATTACTATATCGACG | 3.4 log2 normalized fluorescence |
| CCGGCCGGCACGTGGTATTAATAGCTAAGATTACTATATCGACG | 3.27 log2 normalized fluorescence |
| CCGGCTGAGAGCCTGTATTAATAGCTAAGATTACTATATCGACG | -0.287 log2 normalized fluorescence |
| CCGGCTGATCGCACGTATTAATAGCTAAGATTACTATATCGACG | 0.308 log2 normalized fluorescence |
| CCGGCTGACATGAGGTATTAATAGCTAAGATTACTATATCGACG | 2.52 log2 normalized fluorescence |
| CCGGCTGACACGTGAGTTTAATAGCTAAGATTACTATATCGACG | 3.25 log2 normalized fluorescence |
| CCGGCTAACACGCGGTCTTAATAGCTAAGATTACTATATCGACG | 3.15 log2 normalized fluorescence |
| CCGGCTAACACGTGGTATTAATAGCTAAGATTACTATATCGACG | 3.45 log2 normalized fluorescence |
| CCGGCGCACACGTGGTATTAATAGCTAAGATTACTATATCGACG | 3.29 log2 normalized fluorescence |
| CCGGCTGACTCGCTGTATTAATAGCTAAGATTACTATATCGACG | 0.114 log2 normalized fluorescence |
| CCGGCTAGCACGTGGTATTAATAGCTAAGATTACTATATCGACG | 3.44 log2 normalized fluorescence |
| CCGGCTGATACCTGGTGTTAATAGCTAAGATTACTATATCGACG | -0.298 log2 normalized fluorescence |
